Assay outcomes: PubChem BioAssay, National Center for Advancing Translational Sciences (NCATS)
Only some compounds are listed: those with a hit (about 11% of all), similar ones and a draw of the others.
Pf growth 48h: Primary qHTS for delayed death inhibitors of the malarial parasite plastid, 48 hour incubation | P. falciparum luciferase growth in erythrocytes, 48 h | Potency, µM (titrated, usually from 28.7 µM), most hits filed as inhibitors | actives 5.9% (n = 310,000)
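Luciferase-expressing P. falciparum in infected erythrocytes (2% hematocrit, 0.1% parasitemia final) in RPMI 1640/0.5% Albumax were exposed to compound for 48 hours at 37 C, 5% CO2; growth read as luminescence.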
HCV inhibitor: qHTS Assay for Inhibitors of Hepatitis C Virus (HCV); Huh7.5.1 HCVcc-Cre infection, luciferase reporter, 44 h; AID 651820, 2012; actives 3.4% (n = 340,000); Potency, µM (doses to about 41.8 µM), hits mostly inhibitors
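Luciferase read-out (15 sec integration) after a 15 min room-temperature substrate step quantifies HCVcc-Cre infection. Cells, 1,000 per well, had compound added 4 h post-plating, then virus at ~0.5 moi, and were cultured 44 h.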
AMA1 RON2 block: qHTS for Inhibitors of AMA1-RON; Towards Development of Antimalarial Drug Lead: Primary Screen | AlphaScreen AMA1-biotinylated RON2 peptide binding | Potency, µM (series often up to 58.2 µM), most hits filed as inhibitors | actives 0.2% (n = 360,000); also: nearly all actives have a fitted effect of over 45% in size
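AMA1 (3D7) with his tag at 25 nM final met compounds first, then biotinylated RON2 peptide at 25 nM; detection used donor plus acceptor beads, 10 µg/mL apiece, read by AlphaScreen after 30 min at room temperature.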
Pf growth 96h: Primary qHTS for delayed death inhibitors of the malarial parasite plastid, 96 hour incubation; P. falciparum luciferase reporter growth, 96 h; Potency, µM (top dose mostly 28.7 µM), most hits filed as inhibitors; actives 6.9% (n = 320,000); AID 504834, 2011
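Compounds incubated with erythrocytes infected by luciferase-expressing P. falciparum (2% hematocrit, 0.05% parasitemia final) for 96 hours, 37 C in 5% CO2. Growth inhibition scored as decreased luciferase luminescence.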
Each line names hits and unclear results; the compound was inactive in the other large screens. Calls follow the shape of the dose curve; as a rule, active = well fitted curve in the direction sought with a large enough effect; inconclusive = small, poorly fitted or top-dose-only effect, or another doubt; inactive = no such curve, though single readings can be large; an effect the other way counts as inactive or inconclusive.

Cc1c(C(=O)N(Cc2cccc(Br)c2)C2CCS(=O)(=O)C2)oc2ccccc12 (stereo not given)	Pf growth 48h inconclusive, HCV inhibitor inconclusive, Pf growth 96h 13.1µM
COc1ccc(CC(N)c2csc(Nc3cc(NCc4ccco4)ncn3)n2)cc1 (stereo not given)	none (no result: Pf growth 48h, HCV inhibitor, Pf growth 96h)
CCO/C(C)=C1/SC(=S)NC1=O	HCV inhibitor inconclusive
COc1ccc(CCn2c(C)cc3c(c2=O)C(c2ccc4c(c2)OCO4)C(C#N)=C(N)O3)cc1OC (stereo not given)	Pf growth 48h 8.3µM, HCV inhibitor inconclusive (no result: Pf growth 96h)
Nc1cc2[nH]c(=O)c3ccccc3c2cc1[N+](=O)[O-]	HCV inhibitor inconclusive (no result: Pf growth 48h, Pf growth 96h)
COc1cccc(C(=O)O)c1OS(=O)(=O)c1ccc(C)cc1	none (no result: Pf growth 48h, HCV inhibitor, Pf growth 96h)
CCOc1ccccc1NC(=O)c1ccc(NC(=O)c2ccco2)cc1	Pf growth 48h 2.94µM, HCV inhibitor 10µM
Oc1ccccc1Nc1nc(NCC2CCCO2)c2ccccc2n1 (stereo not given)	Pf growth 48h 2.3µM, HCV inhibitor inconclusive, Pf growth 96h inconclusive
Cc1ccc(S(=O)(=O)N2CCc3ccccc3C2CN2C(=O)c3ccccc3C2=O)cc1 (stereo not given)	Pf growth 48h inconclusive, Pf growth 96h inconclusive
CCN(c1ccccc1)S(=O)(=O)c1ccc(OC)c(NC(=O)C2CC2)c1	Pf growth 48h inconclusive
COc1ccccc1N1CCN(C2CCCN(C(=O)CC(F)(F)F)C2)CC1 (stereo not given)	none
COc1cccc(-n2nnc3c(=O)n(CC(=O)Nc4ccccc4C)cnc32)c1	none
COc1ccc(C=O)cc1COc1ccccc1F	Pf growth 96h 8.3µM
CCOC(=O)c1cc(CC)sc1NC(=O)C1CC(=O)NN1Cc1ccccc1 (stereo not given)	Pf growth 48h inconclusive, HCV inhibitor 5.62µM
O=C(O)/C=C\C(=O)Nc1ccccc1C#Cc1ccc(Br)cc1	HCV inhibitor 4.5µM
COc1ccc(-n2nc(C(=O)NCC(=O)NCCCN3CCOCC3)c3ccccc3c2=O)cc1OC	none
Cc1ccc(N=Cc2cc3c(cc2O)OC(N)=C(C#N)C3c2ccccc2)cc1 (stereo not given)	none
CCN1CCN(S(=O)(=O)c2ccc(Cl)c(C(=O)N(C)Cc3ccc(Cl)cc3Cl)c2)CC1	HCV inhibitor inconclusive
CC(Sc1nnnn1C)C(=O)Nc1ccccc1 (stereo not given)	none
O=C(NCc1ccco1)c1cc(-c2ccccc2)c(N2CCOCC2)s1	HCV inhibitor 8.91µM, Pf growth 96h inconclusive (no result: Pf growth 48h)
COCCOc1ccc(C(F)(F)F)cc1NC(=O)COC(=O)c1cc[n+]([O-])cc1	Pf growth 48h inconclusive
CSc1ccc(Cl)c(C(=O)Nc2cc(S(=O)(=O)N3CCOCC3)ccc2N2CCOCC2)c1	none (no result: Pf growth 48h, Pf growth 96h)
COc1ccc(CN(C)CC2CCCN(CCc3ccccc3C)C2)cc1O (stereo not given)	Pf growth 48h 5.9µM, HCV inhibitor inconclusive, Pf growth 96h inconclusive
O=C1Nc2ccccc2C12OCC(COc1ccc(Cl)cc1)O2 (stereo not given)	HCV inhibitor 13µM (no result: Pf growth 96h)
Cc1cc(C(=O)CSc2ccc(Cl)cc2)cc(C)c1OC(=S)N(C)C	HCV inhibitor 10µM, Pf growth 96h inconclusive (no result: Pf growth 48h)
Cn1cnnc1SCC(=O)c1ccc(OC(F)F)cc1	none (no result: Pf growth 48h)
CCC(C)(C(=O)NC1CCCC1)N(Cc1cccs1)C(=O)c1ccccn1 (stereo not given)	HCV inhibitor inconclusive, Pf growth 96h 2.9µM
C/C=C/c1cccc(-c2nc(C(=O)N3CCCCC3)cc3c2[C@@H](CCO)N(C(=O)NC(C)C)C3)c1	none (no result: Pf growth 48h, HCV inhibitor, Pf growth 96h)
CC(=O)c1ccc(N2CCN(S(=O)(=O)c3cc(-c4cc(C)no4)ccc3C(C)C)CC2)cc1	Pf growth 48h 10µM, Pf growth 96h inconclusive
COc1ccccc1NC(=O)Nc1ccc2c(c1)nnn2C	Pf growth 96h 9.28µM (no result: Pf growth 48h)
CCc1nc2c(OCC(=O)C(C)(C)C)cccn2c1N(C)C(=O)Nc1ccccc1OC	none (no result: Pf growth 48h, HCV inhibitor, Pf growth 96h)
CCOC(=O)C1CCN(c2c(NCCCN(CC)c3ccccc3)c(=O)c2=O)CC1	HCV inhibitor inconclusive, Pf growth 96h inconclusive
C=CCN(C)CC/C=C1\c2ccccc2CSc2ccccc21	Pf growth 48h inconclusive, HCV inhibitor inconclusive, AMA1 RON2 block 14µM, Pf growth 96h inconclusive
COc1ccc(-c2nc(CN(CC3CCC(=O)N3)C(C)C)c(C)o2)c(C)c1C (stereo not given)	HCV inhibitor inconclusive
Cc1ccc(OCc2nnc(SCC(=O)c3ccccc3)n2-c2ccccc2)cc1	Pf growth 48h 13µM, HCV inhibitor inconclusive
CC1CC(C)(C)NC(=S)N1CCC(=O)Nc1ccc2c(c1)OCCO2 (stereo not given)	HCV inhibitor inconclusive, Pf growth 96h 1.5µM
Cc1cc(/C=N/Nc2nc(N3CCOCC3)nc(N3CCOCC3)n2)c(C)n1-c1ccccc1	Pf growth 48h 9.3µM, HCV inhibitor inconclusive
Cc1ccc2nc(NC(=O)C3CCN(C(=O)c4ccc(F)cc4)CC3)sc2c1	HCV inhibitor inconclusive
CC/C(=N/Nc1cccc(C)c1)c1cnnc(SC)n1	Pf growth 48h inconclusive, HCV inhibitor 10µM
O=C(N/N=C/c1ccc([N+](=O)[O-])o1)c1cn(-c2ccccc2)nc1-c1ccccc1	Pf growth 48h inconclusive, HCV inhibitor inconclusive, Pf growth 96h inconclusive
c1ccc(-c2cc3c(ccc4nonc43)nn2)cc1	none
O=C(CSc1nnc(CNC(=O)c2cccs2)o1)Nc1cccc(Cl)c1	none
O=[N+]([O-])c1cccc(-c2nc(-c3cccs3)c(-c3cccs3)[nH]2)c1	Pf growth 48h inconclusive, HCV inhibitor 12.6µM, Pf growth 96h inconclusive
C=CC[C@H]1CC(C)=C[C@H](CC=C)N1C(=O)c1cc(COc2ccccc2SC)on1	HCV inhibitor 13µM, Pf growth 96h inconclusive
CSc1nc(-c2ccc(Cl)cc2)nn1C(=O)c1ccccc1	Pf growth 96h 1.31µM
COc1ccc(OC)c(C2=Nn3c(nnc3C3CCCCC3)SC2)c1	Pf growth 48h inconclusive, HCV inhibitor 15.8µM, Pf growth 96h 9.28µM
CC(=O)c1sc(NC(=O)c2ccc(Cl)cc2)nc1C	HCV inhibitor inconclusive
CCC(C)(C)C1CCc2[nH]nc(C(=O)NCc3ccc(Cl)cc3)c2C1 (stereo not given)	Pf growth 48h inconclusive, Pf growth 96h inconclusive
COCc1cc(C)nc2sc(C(=O)Nc3ccccc3F)c(N)c12	HCV inhibitor 10µM, Pf growth 96h inconclusive
O=S(=O)(c1ccc(F)cc1)N1CCN(C(=S)NCC2CCCO2)CC1 (stereo not given)	Pf growth 48h 2.6µM, HCV inhibitor inconclusive, Pf growth 96h 2.1µM
CNC(=O)C(=O)NCC1OCCN1S(=O)(=O)c1ccc(C)cc1 (stereo not given)	none (no result: HCV inhibitor)
O=c1c2ccccc2cnn1Cc1ccc(Cl)c(Cl)c1	Pf growth 48h inconclusive
COc1ccc(C(=O)NNC(=O)CN2CCC(n3nnc4cc(F)ccc43)CC2)cc1	none
